Source: PubChem BioAssay (National Center for Advancing Translational Sciences (NCATS))
FLuc modulator: qHTS profiling assay for firefly luciferase inhibitor/activator using purifed enzyme and Km concentrations of substrates (counterscreen for miR-21 project); 360,000 compounds, 6.9% hits; Potency, µM (top dose mostly 57.5 µM), for the others: at the top dose activity change, negative = inhibition, hits mostly inhibitors; purified FLuc, Km substrates, luminescence inhibition; Luciferin 4-monooxygenase (Photinus pyralis), P08659; AID 588342, 2011;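 further: plate controls were vehicle for no effect and reference inhibitor for full effect; nearly all actives have a fitted effect of over 55% in size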
Target sequence (P08659 whole entry, looked up): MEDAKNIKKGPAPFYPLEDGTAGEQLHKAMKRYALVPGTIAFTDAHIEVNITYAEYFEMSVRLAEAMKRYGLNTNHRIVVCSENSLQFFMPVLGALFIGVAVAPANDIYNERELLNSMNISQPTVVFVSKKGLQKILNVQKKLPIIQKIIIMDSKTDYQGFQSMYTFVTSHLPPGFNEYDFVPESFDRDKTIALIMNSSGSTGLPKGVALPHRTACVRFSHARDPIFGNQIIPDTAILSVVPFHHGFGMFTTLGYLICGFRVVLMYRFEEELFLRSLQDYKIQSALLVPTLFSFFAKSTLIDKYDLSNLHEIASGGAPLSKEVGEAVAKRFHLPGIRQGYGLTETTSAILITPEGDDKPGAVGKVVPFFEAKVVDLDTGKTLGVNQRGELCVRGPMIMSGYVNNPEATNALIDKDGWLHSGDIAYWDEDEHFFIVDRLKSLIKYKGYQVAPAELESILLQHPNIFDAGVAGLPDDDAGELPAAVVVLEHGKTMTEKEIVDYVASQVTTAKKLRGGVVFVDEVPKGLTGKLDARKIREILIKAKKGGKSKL
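Purified P. pyralis luciferase, 10 nM final, with Km-level 10 uM D-luciferin and 10 uM ATP in 50 mM Tris acetate pH 7.5, 10 mM Mg acetate, 0.01% Tween-20, 0.05% BSA; 6-point qHTS titration about 60 µM downward; luminescence read.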
ELG1 genotox: qHTS screen for small molecules that induce genotoxicity in human embryonic kidney (HEK293T) cells expressing luciferase-tagged ELG1. AID 504466, 2011. Potency, µM (highest dose often 46 µM), without a hit: top-dose activity change, positive = activation, usual class: activators. HEK293T ELG1-luciferase reporter, luminescence, 16 h. 330,000 compounds, 1.3% hits; further: % of control where 0% means no effect; nearly all actives have a fitted effect of over 60% in size
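16 hr compound incubation (37 °C, 5% CO2) of HEK293T cells carrying luciferase-tagged ELG1; luciferase then measured by ONE-Glo luminescence after 30 min at RT.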
SMN2 splice up: qHTS Assay for Enhancers of SMN2 Splice Variant Expression; 210,000 compounds, 2.8% hits; AID 1458, 2008; Potency, µM (top dose mostly 46.1 µM), for inactives: top-dose activity change, positive = activation, most hits filed as activators; HEK293 SMN2-luciferase splicing reporter, luminescence, 30-36 h; further: % of control where 0% means no effect; nearly all actives have a fitted effect of over 55% in size
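HEK293 cells carry an SMN2 […]–luciferase reporter in which exon 7 inclusion puts luciferase in frame. Cells were plated 10-12 h before compound addition, then incubated 30-36 h at 37C. ONE-Glo luminescence was read; sodium butyrate at 4.5 mM final served as control.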
NPC1 prom act: qHTS Assay for NPC1 Promoter Activators; Huh7 NPC1 promoter luciferase reporter, 24 h; Potency, µM (top dose mostly 9.22 µM), for the others: top-dose activation, most hits filed as activators; 320,000 compounds, 2.4% hits; further: % of control where 0% means no effect; nearly all actives have a fitted effect of over 60% in size
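Compounds in DMSO were transferred onto Huh7 NPC1-luciferase reporter cells pre-incubated 2 h; after 24 h at 37 °C, Amplite reagent was dispensed and luminescence recorded 10 min later.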
Rab9 promoter act: qHTS Assay for Rab9 Promoter Activators. Huh7 Rab9 promoter-luciferase reporter, luminescence, 24 h. Potency, µM (highest dose often 9.22 µM), for the others: at the highest dose activation, negative = inhibition, actives largely listed as activators. 320,000 compounds, 2.8% hits. AID 485297, 2010; further: % of control where 0% means no effect; nearly all actives have a fitted effect of over 60% in size
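Huh7 cells stably carrying Rab9 promoter–luciferase reporter, plated 1500 cells/well, compound added after 2 h and incubated 24 h at 37 °C; luciferase luminescence then read after 10 min with detection reagent.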
Luc counter: Counterscreen for Luciferase (Kinase-Glo TM) Inhibition | Luciferin 4-monooxygenase (Photuris pensylvanica), Q27757 | Kinase-Glo luciferase, ATP luminescence, 8 min | Potency, µM (titrated, usually from 38.3 µM), for the others: at the highest dose activity change, negative = inhibition, actives largely listed as inhibitors | 200,000 compounds, 0.28% hits | AID 1379, 2008; further: on the % scale 0 is the no-effect control and ±100 the full control effect; nearly all actives have a fitted effect of over 60% in size
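Substrate mix (final 50 mM imidazole pH 7.2, 50 mM KCl, 7 mM MgCl2, 10 uM ATP, 0.01% Tween 20, 0.05% BSA) plus pin-tool compound, then Kinase-Glo detection mix; 8 min ambient, luminescence read.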
Active calls of the source: *; ? = inconclusive; . = no result given; [ ] = dose if it differs, or a comment. Shown are actives, neighbours in structure and some others; about 7.4% of the full set was active somewhere. The call rests on the fitted dose curve; in most records, active means well fitted curve in the direction sought with a large enough effect; inconclusive means small, poorly fitted or top-dose-only effect, or another doubt; inactive means no such curve, though single readings can be large; an effect the other way counts as inactive or inconclusive. Potency means the concentration at half of the fitted maximal effect.

SMILES | FLuc modulator | ELG1 genotox | SMN2 splice up | NPC1 prom act | Rab9 promoter act | Luc counter
O=C(/C=C/c1ccc2ccccc2n1)c1cc(Cl)ccc1O | 4.8µM* | 11% | . | 9% | -2% | .
COc1cc(/C=N/NC(=O)C2COc3ccccc3O2)ccc1O (stereo not drawn) | ? | -4% | . | 1% | -1% | .
COc1ccccc1NC(=O)COC(=O)CCC(=O)c1cccs1 | -7% | 2% | . | 1% | -6% | .
Nc1cccc2c1C(=O)N(C(=O)/C=C/c1cccc(Br)c1)C2=O | ? | 8% | . | -8% | -8% | .
Cc1nn(-c2ccccn2)c(C)c1Oc1ccccc1O | -3% | 8% | -12% | 1% | 7% | 4%
CC(=O)Nc1ccc(Nc2nc(C)c([N+](=O)[O-])c(Nc3ccc(NC(C)=O)cc3)n2)cc1 | 1% | -2% | ? | -6% | -5% | 2%
O=C(Nc1nnc(CC2=CCCCC2)s1)c1cccs1 | ? | 15µM* | 14µM* | ? | ? | 0%
CSc1nc2ccc(NC(=O)C3=NNC(=O)CC3)cc2s1 | ? | 10% | 19% | 19% | 22% | -1%
CCOc1ccc2nc(NC(=O)CSc3nc(-c4ccccc4)c(C#N)c(=O)[nH]3)sc2c1 | 17µM* | 11% | . | 0% | 2% | .
CC(Nc1ncnc2c1cnn2-c1cccc(Cl)c1)c1ccccc1 (stereo not drawn) | 24µM* | . | . | . | . | .
O=C(/C=C/c1ccco1)NC(=S)Nc1ccccc1 | 27µM* | 10% | . | 28% | ? | .
CC(/C=N/NC(=O)CSc1ccccn1)=C\c1ccc(C(C)C)cc1 | ? | ? | ? | ? | 22% | 2%
CC(C)=NNc1nc(-c2ccc([N+](=O)[O-])cc2)cs1 | ? | 9% | -26% | 7% | 12% | 0%
Cc1cc(Cl)c2oc(C(=O)N(C)Cc3cc(C)[nH]n3)c(C)c2c1 | -2% | 14% | . | 2% | 2% | .
CC(=O)N=Nc1[nH]c(N)c2ccccc12 | -2% | 1% | 14% | -8% | 0% | 0%
CCNC(=S)NNC(=O)c1cc(-c2cccnc2)nc2ccccc12 | 9.5µM* | 3% | 13% | -3% | 3% | ?
Cn1c(C(=O)NCCc2ccccc2)cc2sc(Cl)cc21 | 1.2µM* | . | 2.8µM* | . | . | .
COc1cc(/C=C2/C(=O)ON=C2c2ccccc2)ccc1O | 19µM* | 3% | -1% | -3% | -1% | -2%
CCOC(=O)Cn1cc(/C=N/N2C(=O)C3C4C=CC(C4)C3C2=O)c2ccccc21 (stereo not drawn) | 15µM* | 8% | 3% | 5% | -1% | 1%
COc1cccc(NC(=O)CSc2nnc(C)s2)c1 | 5% | 12% | ? | 0% | -4% | 4%
COc1ccc(-c2ccc(CNc3ccc4[nH]c(=O)[nH]c4c3)o2)cc1Cl | -5% | . | . | . | . | .
Cc1ccc(CNC(=O)Nc2cccs2)cc1 | 12µM* | 14% | 16µM* | ? | ? | -1%
COc1cc(OC)c(C(=O)Nc2cccc(C(C)=O)c2)cc1OC | 13µM* | ? | -12% | 18% | ? | -8%
Cc1ccc(-c2nnc(-c3ccc(NC(=O)c4ccco4)cc3)o2)cc1 | -8% | 14% | -3% | 7% | 1% | -2%
COC(=O)c1ccc(COc2ccc(C(C)(C)C)cc2)o1 | 17µM* | ? | . | 0.71µM* | 0.35µM* | .
SMILES | FLuc modulator | ELG1 genotox | SMN2 splice up | NPC1 prom act | Rab9 promoter act | Luc counter
CCn1c(CCNC(=O)c2cccs2)nnc1SCC(=O)NC1CCCCC1 | -15% | 1% | -13% | -1% | -7% | 4%
Cc1cccc(-c2ccc3ncnc(N(C)Cc4ccco4)c3c2)c1 | ? | . | . | -2% | 19% | .
COc1ccccc1/C=C1\N=C(C(C)(C)C)OC1=O | 17µM* | 0% | . | -6% | -2% | .
Cc1ccc(CS(=O)(=O)c2cn(CC(=O)N(C)c3ccccc3)c3ccccc23)cc1 | -10% | . | . | . | . | .
CCOC(=O)CN1C(=O)S/C(=C/c2ccc(C)o2)C1=O | -18% | 14% | . | -3% | -1% | .
CCOc1ccc2nc(NC(=O)CN3CCN(C)CC3)sc2c1 | ? | 14% | 23% | 6% | 10% | -3%
COc1cc(-c2nc3ccccc3s2)ccc1O | 8.5µM* | ? | ? | 6% | ? | -13%
CCOc1ccc(C(=O)Nc2ccc(N3CCN(C)CC3)cc2)cc1 | 12µM* | 9% | . | 15% | 15% | .
Cc1ccccc1C(=O)/C=C1/SCC(=O)N1C | -3% | 0% | -4% | 0% | -2% | 6%
COc1cccc(C(=O)Nc2ccccc2F)c1 | ? | ? | 11µM* | 21% | ? | -27%
Nc1nn2c(-c3ccccc3)cc(=O)[nH]c2c1N=Nc1ccc(Br)cc1 | 21µM* | -13% | -58% | -1% | 2% | 0%
COc1ccc(Cl)cc1N1C(=O)CC(Sc2ccccc2N)C1=O (stereo not drawn) | 0% | -5% | . | -2% | -2% | .
N#CCCN1CCN(C(=S)c2ccc(-c3ccc(Cl)c(Cl)c3)o2)CC1 | 15µM* | ? | 9% | 13% | 26% | -4%
CCN(CC)S(=O)(=O)c1cc(NC(=O)c2n[nH]c(=O)c3ccccc23)ccc1C | 24µM* | -12% | -26% | 6% | ? | -3%
COc1cc(OC)c2c(c1)OC(=O)CC2c1ccccc1OC (stereo not drawn) | . | . | . | . | . | 3%[39.9 µM]
CC(=O)Nc1ccc(SCC(=O)O)cc1 | 1% | -1% | 4% | -5% | 3% | 2%
Nc1ccc(O)cc1C(=O)OCC(=O)c1ccc(C2CCCCC2)cc1 | 2.7µM* | ? | -30% | -6% | 3% | -1%
CCOC(=O)C1=C(CNCc2ccccc2)NC(=O)NC1c1ccc(C)cc1 (stereo not drawn) | -8% | . | -4% | . | . | .
COc1ccc2c(c1)c(=O)oc1c(C)c(OC(C)C(=O)N[C@@H](Cc3c[nH]c4ccc(O)cc34)C(=O)O)ccc12 (stereo partly drawn) | 12µM* | -2% | . | 9% | -3% | .
CCOc1ccccc1NC(=O)CCc1c(C)nc2cc(-c3ccccc3)nn2c1C | -19% | . | -4% | . | . | .
COc1ccc(Nc2ncccc2C(=O)O)cc1 | 15µM* | 15µM* | -7% | ? | ? | 6%
O=C(CSc1nc2cc(Cl)ccc2o1)NC1CC1 | . | 1% | . | . | . | .
CN1CC(=O)N(CC(=O)Nc2ccc(OCc3ccccc3)cc2)C1=O | . | 6% | . | . | . | .
